Assay outcomes deposited in PubChem by National Center for Advancing Translational Sciences (NCATS).
Shown are actives, neighbours in structure and some others; about 11% of the full set was active somewhere.
HPGD block: qHTS Assay for Inhibitors of HPGD (15-Hydroxyprostaglandin Dehydrogenase). 15-hydroxyprostaglandin dehydrogenase [NAD(+)] (Homo sapiens), P15428. purified HPGD, NADH fluorescence kinetic, PGE2 substrate. Potency, µM, hits mostly inhibitors. hit rate 4.3% among 150,000. AID 894, 2007; active = well fitted inhibition curve with a large enough effect, not every such curve was filed as active; inconclusive = small, poorly fitted or top-dose-only effect, or another doubt; inactive = no such curve, though single readings can be large or run the other way
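20 nM HPGD preincubated 15 min at room temperature with compound in 50 mM Tris-HCl pH 8, 0.01% Tween 20. Started with 1 mM NAD+ and 30 uM prostaglandin E2; NADH fluorescence (360/450 nm) read 5 times over 30-s intervals, last minus first.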
HTT ATP protect: qHTS Multiplex Assay to Identify Dual Action Probes in a Cell Model of Huntington: Cytoprotection (ATP); PC12 HTT-Q103 induced, cytoprotection, ATP luminescence, 40 h; Potency, µM (top dose mostly 56.4 µM), most hits filed as activators; hit rate 0.14% among 230,000; note: nearly all actives have a fitted effect of over 45% in size
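ATP quantification (ATPlite) reports survival of PC12 cells in which tebufenozide, 100 nM final, switches on Htt exon 1 with 103 glutamines linked to GFP; compounds are titrated.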
HTT aggregate: qHTS Multiplex Assay to Identify Dual Action Probes in a Cell Model of Huntington: Aggregate Formation (GFP). PC12 HttQ103-GFP aggregates, Acumen cytometry, 40 h. Potency, µM (highest dose often 46.1 µM), usual class: inhibitors. hit rate 1.1% among 220,000; note: nearly all actives have a fitted effect of over 60% in size
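Using laser scanning cytometry, GFP-positive aggregates were counted after lysis of PC12 cells induced with 100 nM tebufenozide to express HTT exon 1 Q103–GFP. Compounds were tested in titration.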
PNC inhibitor: High Content Assay for Compounds that inhibit the Assembly of the Perinucleolar Compartment; PC3M PTB-GFP, PNC prevalence imaging, 16 h; stronger effect = lower value; activity change (PNC), negative = inhibition, % at 10 µM; hit rate 3.1% among 140,000; AID 2417, 2010;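 active = readout at or below -70, meaning at least 70% loss of cells showing the perinucleolar compartment, a nuclear body marking cancer cells; inconclusive = readout between -30 and a set limit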
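PC3M cells stably expressing PTB-GFP, 750–1000 cells/well, treated 16 h at 37 °C with compound (23 nl of library stock), in duplicate. After paraformaldehyde fixation and Hoechst stain, imaged at 20x; PNC prevalence scored by image analysis.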
CBFb RUNX1 block: qHTS Assay for Compounds Blocking the Interaction Between CBF-beta and RUNX1 for the Treatment of Acute Myeloid Leukemia. Runt-related transcription factor 1 (Homo sapiens) + Core-binding factor subunit beta …. AID 1477, 2009. AlphaScreen CBFb-His/RUNX1-biotin binding, biochemical. Potency, µM (doses to about 59.8 µM), usual class: inhibitors. 230,000 tested, under 10 active
Target sequence (Q01196 whole entry, looked up): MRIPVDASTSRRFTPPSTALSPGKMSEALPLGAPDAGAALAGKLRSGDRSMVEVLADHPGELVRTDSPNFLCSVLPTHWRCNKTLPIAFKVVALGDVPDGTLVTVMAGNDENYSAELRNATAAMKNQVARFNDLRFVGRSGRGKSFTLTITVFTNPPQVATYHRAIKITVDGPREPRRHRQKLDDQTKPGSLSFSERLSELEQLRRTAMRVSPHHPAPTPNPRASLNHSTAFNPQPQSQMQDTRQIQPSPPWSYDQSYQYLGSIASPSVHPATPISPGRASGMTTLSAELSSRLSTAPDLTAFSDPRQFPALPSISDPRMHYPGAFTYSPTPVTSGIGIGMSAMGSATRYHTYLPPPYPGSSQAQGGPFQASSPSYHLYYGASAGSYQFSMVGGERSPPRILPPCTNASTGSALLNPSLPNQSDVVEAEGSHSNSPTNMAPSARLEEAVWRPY
Target sequence (Q13951 whole entry, looked up): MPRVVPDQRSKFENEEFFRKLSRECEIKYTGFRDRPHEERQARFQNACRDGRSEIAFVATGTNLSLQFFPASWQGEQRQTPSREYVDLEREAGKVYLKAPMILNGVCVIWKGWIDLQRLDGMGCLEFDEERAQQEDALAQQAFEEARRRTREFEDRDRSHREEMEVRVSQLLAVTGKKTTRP
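AlphaScreen proximity signal reports loss of binding between His-tagged CBF-beta and biotin-labelled RUNX1, each at 30 nM. Proteins are pre-associated for 20 minutes, compounds added for 15 minutes, then beads for 90 minutes, all at ambient temperature.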
ALDH1A1 inh: qHTS Assay for Inhibitors of Aldehyde Dehydrogenase 1 (ALDH1A1). Aldehyde dehydrogenase 1A1 (Homo sapiens), P00352. Purified ALDH1A1, NADH fluorescence, propionaldehyde substrate. Potency, µM (titrated, usually from 75.3 µM), hits mostly inhibitors. hit rate 7.3% among 220,000. AID 1030, 2008; active = well fitted inhibition curve with a large enough effect, not every such curve was filed as active; inconclusive = small, poorly fitted or top-dose-only effect, or another doubt; inactive = no such curve, though single readings can be large or run the other way
Large screens that a line does not name were inactive. Unless noted, calls come from the whole dose curve; as a rule, active = well fitted curve in the direction sought with a large enough effect; inconclusive = small, poorly fitted or top-dose-only effect, or another doubt; inactive = no such curve, though single readings can be large; an effect the other way counts as inactive or inconclusive.

CN1CCN(/C=N/c2sc3c(c2C#N)CCCCC3)CC1	ALDH1A1 inh 10µM
O=C(/C=C/c1ccco1)N1CCC(Cc2ccccc2)CC1	HTT aggregate inconclusive, ALDH1A1 inh 20µM (no result: HPGD block, PNC inhibitor)
Cc1nc2cnc(N3CCN(C)CC3)nc2n(C)c1=O	ALDH1A1 inh inconclusive (no result: HPGD block, HTT aggregate, PNC inhibitor, CBFb RUNX1 block)
O=C(N/N=C1/C[C@@H](O)[C@@H](O)[C@@H]2[C@@H]3C(=O)N(Cc4ccc5c(c4)OCO5)C(=O)[C@H]3CC[C@H]12)OCc1ccccc1	none (no result: HPGD block, HTT aggregate, PNC inhibitor)
CC(=O)Nc1ccc(OCC(=O)N2CCC(Cc3ccccc3)CC2)cc1	none (no result: HPGD block, PNC inhibitor)
N#Cc1c(C(F)(F)F)cc(-c2ccc(Cl)c(Cl)c2)nc1SCCN1CCOCC1	HPGD block 25µM
O=C(/C=C/c1ccco1)N1CCN(c2ncccn2)CC1	ALDH1A1 inh 14µM (no result: HTT ATP protect)
Cc1cccc(NC(=O)CSCc2nc3c(nnn3Cc3ccc(F)cc3)c(=O)[nH]2)c1C	none (no result: HPGD block, PNC inhibitor)
CCOC(=O)c1c2c3c(c(Cl)ccc3[nH]c1=O)C(=O)c1ccccc1-2	none (no result: HPGD block, HTT ATP protect, PNC inhibitor)
FC(F)(F)c1ccccc1NC(=S)Nc1cccc2cnccc12	ALDH1A1 inh 25µM (no result: HPGD block, PNC inhibitor)
O=C1CC(c2ccc(Cl)cc2)CC(=O)C1CS(=O)(=O)c1ccccc1 (centres undefined)	ALDH1A1 inh 7.08µM (no result: HPGD block, PNC inhibitor)
CCn1c(=O)[nH]c2ccccc21	none (no result: HTT aggregate, PNC inhibitor)
N#Cc1c2ccc(O)cc2n2ccccc12	HTT aggregate 10µM, ALDH1A1 inh inconclusive (no result: HPGD block, PNC inhibitor)
CCCSc1cc(NCCOC(=O)CCC)c([N+](=O)[O-])c2nonc12	ALDH1A1 inh inconclusive
CC(C)(C)c1cc(NC(=O)CSc2nncs2)n(-c2ccccc2)n1	none
CCOC(=O)c1c(C)[nH]c(=S)c(C#N)c1-c1ccc(Cl)cc1	PNC inhibitor -108.4, ALDH1A1 inh inconclusive
O=C1CC(c2ccco2)CC(O)=C1C=NCCN1CCN(C2CC(=O)N(c3ccccc3)C2=O)CC1 (centres undefined)	PNC inhibitor -100, ALDH1A1 inh inconclusive
Cn1cnc([N+](=O)[O-])c1Nc1ccc(O)cc1	ALDH1A1 inh 25.1µM (no result: HPGD block)
CC(C)(C)n1nnnc1C(c1cccs1)N1CCCC2(CCCCC2)C1 (centres undefined)	none
Cc1c(C(=O)N2CCN(c3ccccn3)CC2)oc2ccccc12	HTT aggregate inconclusive, ALDH1A1 inh 14µM
COc1ccc2cc(CN(Cc3ccco3)C(=S)NCC3CCCO3)c(=O)[nH]c2c1 (centres undefined)	ALDH1A1 inh inconclusive (no result: HPGD block, PNC inhibitor)
CC(C)CCn1c(Sc2nc3ccccc3s2)nc2c1c(=O)[nH]c(=O)n2C	PNC inhibitor inconclusive, ALDH1A1 inh 11µM (no result: HPGD block)
O=C1N=C(N2CCN(Cc3ccccc3)CC2)S/C1=C/c1cccs1	none (no result: HPGD block, PNC inhibitor, ALDH1A1 inh)
CCCCCC(=O)Nc1sc(C)c(C)c1C#N	HPGD block 25µM, PNC inhibitor inconclusive, CBFb RUNX1 block inconclusive, ALDH1A1 inh 10µM
O=C(NC1CCCCC1)c1sc(=S)n2c1[nH]c(=O)c1ccccc12	HPGD block 12.6µM, HTT aggregate inconclusive, ALDH1A1 inh 3.16µM
Cc1cc(C)c2cc(C(c3nnnn3C3CCCC3)N3CCOCC3)c(=O)[nH]c2c1 (centres undefined)	HPGD block inconclusive, ALDH1A1 inh 14µM
O=C(CNC(=S)N(Cc1ccccc1F)C1CCCCC1)NCC1CCCO1 (centres undefined)	ALDH1A1 inh 7.08µM (no result: HPGD block, PNC inhibitor)
Cc1cc(C)nc(SCCN2CCOCC2)n1	none
COC(=O)c1ccccc1NC(=O)CSc1n[nH]c(-c2cccnc2)n1	none (no result: HPGD block, PNC inhibitor)
Cc1cc(C)c2nc(NNC(=O)c3cc(=O)c4ccccc4o3)sc2c1	CBFb RUNX1 block inconclusive (no result: HPGD block, PNC inhibitor)
